Inconclusive results are not listed. A call without a number means that no potency is given here. Activity calls are given as the source filed them. Calls come from the whole dose curve; as a rule, active = well fitted activation curve with a large enough effect; inconclusive = small, poorly fitted or top-dose-only effect; inactive = no such curve, though single readings can be large or run the other way.
Assay: Activators of T cell receptors: Hit Validation
Settings: primary human leukocytes, cytokine release by HTRF, 48 h, TCR-stimulated with anti-CD3 beads; series mostly up to 46.1 µM
Description: Normally activation of naive T cells requires two signals. 1. A signal through the T cell receptor (TCR) which provides antigen specificity to the response. 2. Signals through co-stimulatory molecules, which are necessary for proliferation, survival and cytokine production. In the absence of co-stimulatory signals T cells are not effectively activated, and may even be rendered anergic or unresponsive to subsequent signaling. This lack of costimulation has been shown in multiple model systems to be a major factor in the limited strength and effectiveness of anti-tumor T cell responses. The goal of this project is to identify small molecule compounds that will stimulate T cell activation in the presence of TCR signaling but in the absence of co-stimulatory signals, thereby allowing activation of naive T cells in the absence of co-stimulation. Identification of such compounds would have clear experimental and clinical applications in instances where desirable antigen-specific immune responses are not generated due to a lack of co-stimulation, for example in the generation of anti-tumor responses.
In collaboration between the National Cancer Institute and NIH Chemical Genomics Center, a high-throughput amenable screen was developed to discover small molecules that co-stimulate and activate human T cell receptors. The screen will be carried out using a novel homogeneous time resolved fluorescence energy transfer (HTRF) assay to measure production of the cytokine IL-2 by activated T cells and will be tested against the NIH Molecular Libraries Small Molecule Repository (MLSMR). This is the same assay tested against the hits identified in the primary screen.
NIH Chemical Genomics Center [NCGC]
NIH Molecular Libraries Probe Centers Network [MLPCN]
Assay Submitter (PI): Richard Hodes, National Cancer Institute, NIH
Primary human leukocytes are incubated with a-CD3 beads and compounds for 48 hr. The amount of secreted IL-2 is then assayed with a HTRF IL-2 kit. The presence of IL-2 cytokine captures the detection reagents and brings the a-IL-2-K and a-IL-2-d2 into close proximity. Upon excitation with 320nm light, the europium cryptate is capable of transferring energy to acceptor molecules within close proximity, resulting in acceptor molecule emission at 665nm.
Potency is the fitted concentration of half-maximal effect.

| SMILES | Potency |
| --- | --- |
| CN=c1nc(-c2ccccc2)n(-c2ccccc2)s1 | inactive |
| COc1cc(OC)cc(C(=O)Nc2ccc(S(=O)(=O)N3CCOCC3)cc2)c1 | inactive |
| O=C1/C(=C/c2cccnc2)SC(=S)N1Cc1ccco1 | inactive |
| CCCCN1CCC(COC(=O)c2cc(Cl)c(N)c3c2OCCO3)CC1 | inactive |
| COc1ccc(S(=O)(=O)N2CCN(C(=O)CCc3c[nH]c4ccccc34)CC2)cc1 | inactive |
| O=C(Cn1ncc(Cl)c(Cl)c1=O)NCC1CCCCC1 | inactive |
| CCC(/C=C1\Sc2ccc(OC)cc2N1CCO)=C\c1sc2ccc(OC)cc2[n+]1CCO | 9.96 µM (active) |
| CCN(C(=O)CSc1nnc(C2CC2)n1-c1ccccc1)C1CCS(=O)(=O)C1 (stereo not given) | inactive |
| Cc1ccc(S(=O)(=O)N2CCC(C(=O)NNC(=O)c3ccccc3O)CC2)cc1C | inactive |
| COc1cc(N)c(Cl)cc1C(=O)N[C@H]1CCN(CCCOc2ccc(F)cc2)C[C@H]1OC | inactive |
| COc1cc(NC(=O)CN2CCN(S(=O)(=O)/C=C/c3ccccc3)CC2)cc(OC)c1OC | inactive |
| CCOC(=O)c1sc(NC(=O)C2CC(=O)N(c3ccc4c(c3)OCCO4)C2)nc1C (stereo not given) | inactive |
| Cc1ccc(NC(=O)CN(C)C(=O)COC(=O)c2nccnc2N)cc1 | inactive |
| O=C(O)c1ccc(NC(=O)C(c2ccccc2)c2ccccc2)cc1 | inactive |
| CC1CCCN(S(=O)(=O)c2ccc(NC(=O)C3CCN(C(=O)C(C)(C)C)CC3)cc2)C1 (stereo not given) | inactive |
| Cc1ccc(NC2=CC(=O)C(=O)c3ccccc32)c(C)c1 | inactive |
| COc1ccc(C(=O)c2sc3nc(C)cc(-c4cccs4)c3c2N)cc1OC | inactive |
| CN(C)c1cccc(C(=O)N(Cc2ccccc2)Cc2ccccc2)c1 | inactive |
| O=S(=O)(Nc1cc(Cl)ccc1-n1cncn1)c1ccc(F)cc1 | inactive |
| CCOC(=O)c1c(C)[nH]c(C(=O)OCC(=O)Nc2ccccc2)c1C | inactive |

| SMILES | Potency |
| --- | --- |
| CCN(CC)CC(=O)c1c(N)n(Cc2ccccc2)c(=O)n(C)c1=O | inactive |
| COc1ccc(OC)c(NC(=O)CSc2nc3[nH]c(=O)cc(O)c3s2)c1 | inactive |
| CN(C)S(=O)(=O)c1ccc2oc(SCC(=O)c3c(N)n(C4CC4)c(=O)[nH]c3=O)nc2c1 | inactive |
| CCOC(=O)C1CCCN(C(=O)c2cccc(S(=O)(=O)N3CCCC3)c2)C1 (stereo not given) | inactive |
| CCOc1cc(/C=N/NC(=S)Nc2ccccc2C(F)(F)F)ccc1OCC(=O)N1CCOCC1 | inactive |
| COc1cc(C(=O)OCCCN2CCCN(CCCOC(=O)c3cc(OC)c(OC)c(OC)c3)CC2)cc(OC)c1OC | inactive |
| C=C(C)C(=O)OCC(C)C | inactive |
| Cc1ccc(C(=O)NCCc2nnc3ccc(SCC(=O)N4CCCCC4)nn23)cc1 | inactive |
| Cc1ccc(S(=O)(=O)NC23CC4CC(CC(C4)C2)C3)cc1 | inactive |
| COc1ccc(-n2c(=O)c(CCC(=O)NCCc3ccccc3F)nc3ccccc32)cc1 | inactive |
| O=C(CCOc1ccccc1)Nc1ccc(S(=O)(=O)Nc2ncccn2)cc1 | inactive |
| Cc1onc(-c2c(F)cccc2Cl)c1C(=O)Nc1sc2c(c1C(N)=O)CCC2 | inactive |
| COc1ccc(NC(=O)C2CC(=O)N(Cc3ccco3)C2)cc1Cl (stereo not given) | inactive |
| Cc1nn(Cc2ccccc2)c(C)c1C(=O)N1CCN(S(=O)(=O)/C=C/c2ccccc2)CC1 | inactive |
| CCC(=O)N1CCN(c2ccc(NC(=O)c3ccc([N+](=O)[O-])o3)cc2)CC1 | inactive |
| CN(CC(=O)Nc1ccc(N2CCOCC2)cc1)C(=O)c1ccc(CS(C)(=O)=O)cc1 | inactive |
| Cc1[nH]c2ccccc2c1C(=O)COc1ccccc1F | inactive |
| O=C(COC(=O)C1CCN(c2ccc(C(F)(F)F)cn2)CC1)NCc1ccccc1 | inactive |
| COc1cc(/C=C/C(=O)OCc2csc(CC(=O)Nc3ccc(C)cc3)n2)ccc1OCC#N | inactive |
| Cc1ccc(NS(=O)(=O)c2ccc(C)c(C(=O)NCC(c3ccccc3)N(C)C)c2)cc1 (stereo not given) | inactive |

Source: PubChem BioAssay AID624298 (National Center for Advancing Translational Sciences (NCATS), 2012)
